In the library only some 27% were active in any assay of this set; here they are far more common.
Cav32 inh: inhibitors of human Cav3.2 T-type calcium channel | O95180 | B-score at 10 µM | actives 4% (n = 100,000) | Cav3.2-expressing cells, Fluo-4 calcium fluorescence FDSS; hits give low values;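 active = single-dose well whose peak fluorescence ratio is a statistical outlier from its plate by either plate-standardised score or position-corrected B-score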
CYP2C9 activ: CYP2C9 (human) activation | P11712 | recombinant CYP2C9, luciferin-H conversion, luminescence; hits give high values; factor 1 = untreated enzyme, 0 = blocked | activation factor at 5 µM | actives 1.4% (n = 96,000) | AID 1024;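 active = activation factor of 2 or more for CYP2C9 at a 5 µM dose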
Target sequence (P11712 whole entry, looked up): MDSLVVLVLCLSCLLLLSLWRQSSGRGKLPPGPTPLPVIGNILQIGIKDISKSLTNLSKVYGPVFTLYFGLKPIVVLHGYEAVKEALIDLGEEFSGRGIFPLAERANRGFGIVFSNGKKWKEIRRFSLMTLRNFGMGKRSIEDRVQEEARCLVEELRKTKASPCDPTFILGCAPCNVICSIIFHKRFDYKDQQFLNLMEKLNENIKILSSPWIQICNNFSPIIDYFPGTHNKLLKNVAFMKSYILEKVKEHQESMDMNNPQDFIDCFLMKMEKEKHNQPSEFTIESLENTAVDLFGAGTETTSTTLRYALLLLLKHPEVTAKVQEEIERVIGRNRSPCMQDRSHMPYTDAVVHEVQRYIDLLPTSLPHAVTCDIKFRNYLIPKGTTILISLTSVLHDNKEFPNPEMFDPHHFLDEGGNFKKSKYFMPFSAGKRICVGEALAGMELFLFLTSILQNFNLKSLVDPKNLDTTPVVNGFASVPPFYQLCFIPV
CYP2C9 inh: human CYP2C9 inhibition; AID 777; CYP2C9 Supersomes, luciferin-H conversion, luminescence; inhibition, % at 5 µM; actives 20% (n = 96,000); P11712;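 active = blocking of liver enzyme CYP2C9 beyond about 50% at 5 µM, limit read from the data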
CYP2C19 activ: increases human CYP2C19 enzyme activity. 96,000 tested, under 10 active. recombinant CYP2C19, luciferin-H EGE luminescence; hits give high values; 0 = fully inhibited enzyme, 1 = untreated enzyme. activation factor at 5 µM;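 active = activation factor of at least 2 at 5 µM in the primary screen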
CYP2C19 inh: inhibitors of human CYP2C19. CYP2C19 Supersomes, luciferin-H EGE luminescence, 30 min. inhibition, % at 5 µM. actives 21% (n = 96,000). AID 778;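 active = CYP2C19 inhibition above a set limit at 5 µM in the primary screen, cut at about 50% in these data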
Large screens that a line does not name were inactive.

CCOC(=O)CSc1nnc(CNC(=O)c2ccc(OC)cc2)n1-c1ccc(OC)cc1	none
CCOC(=O)c1ccc(NC(=O)c2ccccc2)cc1	none
COc1ccc(CCNC(C)=O)cc1	none
COc1cc2c(cc1OC)C(C(=O)Nc1ccc3c(c1)OCCO3)C(c1cccnc1)N(C)C2=O (stereo not drawn)	CYP2C9 inh 54.1 (no result: Cav32 inh)
COc1ccc(NC(=S)N2CCC(c3nc4ccccc4[nH]3)CC2)c(OC)c1	CYP2C9 inh 59
c1ccc(OCCSc2nnnn2C2CCCCC2)cc1	CYP2C9 inh 82, CYP2C19 inh 68 (no result: Cav32 inh)
Cc1nn(-c2ccccc2)c2nc(-c3ccncc3)cc(C(=O)NCc3ccco3)c12	CYP2C9 inh 94, CYP2C19 inh 91
Cc1cc(-c2cc(C(=O)Nc3ccccc3)on2)nc(NCC2CC2)n1	none (no result: CYP2C9 activ, CYP2C9 inh, CYP2C19 activ, CYP2C19 inh)
O=C(O)c1cc(S(=O)(=O)N2CCCCCC2)ccc1Cl	none
CCCCn1c(=O)[nH]c(=O)c2c1nc(COC(=O)c1c(C)noc1C)n2CCC	CYP2C9 inh 97, CYP2C19 inh 68
Cc1ccc2c(c1)c1nc3ccccc3nc1n2CCN1CCOCC1	none
O=C(C1CCC(=O)N1Cc1ccccc1Cl)N1CCN(c2ccc(F)cc2)CC1 (stereo not drawn)	none
CC(=O)Nc1ccc(SCC(=O)c2cc(C)n(CC(F)(F)F)c2C)cc1	CYP2C9 inh 58, CYP2C19 inh 93
COC(=O)Cn1nc(-c2ccccc2)c2ccccc21	none (no result: CYP2C9 activ, CYP2C9 inh, CYP2C19 activ, CYP2C19 inh)
CCOC(=O)NC(=O)CSc1nc2ccc(OCC)cc2[nH]1	none
Cn1c(=O)c2c(ncn2CC(O)CO)n(C)c1=O (stereo not drawn)	none (no result: CYP2C9 activ, CYP2C9 inh, CYP2C19 activ, CYP2C19 inh)
COc1ccc(OC)c(S(=O)(=O)N2CCC(C(=O)Nc3ccc(C)c(C)c3)CC2)c1	Cav32 inh -7.2, CYP2C9 activ 2.5
CCNc1oc(-c2cccc3ccccc23)nc1C#N	none
COc1ccc(-c2nc3nc(C)cc(=O)n3[nH]2)cc1	none (no result: Cav32 inh)
CCOC(=O)COc1c(OC)cc(Cl)cc1C1Nc2ccccc2C(=O)N1c1cccc(C)c1 (stereo not drawn)	CYP2C9 inh 95, CYP2C19 inh 95
C=CCN1C(=O)CC(C(=O)NC)SC1=Nc1ccc(C(=O)OCC)cc1 (stereo not drawn)	none
CC(C)(C)NC(=O)C(c1ccco1)N(Cc1ccc(F)cc1)C(=O)c1snc(C(N)=O)c1N (stereo not drawn)	CYP2C9 inh 56, CYP2C19 inh 66
CC1CCN(CCCCOc2ccc([N+](=O)[O-])cc2)CC1	none (no result: Cav32 inh)
O=C(CSc1nnc(CCc2nc3ccccc3[nH]2)n1-c1ccccc1)NCc1ccccc1	none (no result: CYP2C9 activ, CYP2C9 inh, CYP2C19 activ, CYP2C19 inh)
CC1=C(C(=O)OCC2CCCO2)C(c2ccccc2OC(C)C)C2=C(CC(c3ccco3)CC2=O)N1 (stereo not drawn)	CYP2C9 inh 81, CYP2C19 inh 98
O=C(Cn1nc(Cc2cccnc2)c2ccccc2c1=O)N1CCN(c2ccccn2)CC1	Cav32 inh -3.3, CYP2C9 inh 87
COc1ccccc1OCCSc1nnnn1C1CCCCC1	none (no result: CYP2C9 activ, CYP2C9 inh, CYP2C19 activ, CYP2C19 inh)
CCOC(=O)c1nnn(-c2nonc2-n2cccc2)c1C	none
O=c1[nH]c2ccccc2n1CCCSCCCn1c(=O)[nH]c2ccccc21	CYP2C9 inh 88.4
COC(=O)Cc1cn(-c2ncc(C(F)(F)F)cc2Cl)c2ccccc12	CYP2C9 inh 70.6, CYP2C19 inh 74.1
O=C(Nc1cccc2ccccc12)/C(=C/c1ccc([N+](=O)[O-])cc1)NC(=O)c1ccccc1	none (no result: Cav32 inh)
CC1C(=O)C(C)C(c2cccs2)NC1c1cccs1 (stereo not drawn)	CYP2C19 inh 92.5
CS(=O)(=O)N1CCN(C(=O)c2ccc(Br)s2)CC1	CYP2C19 inh 94
COc1ccc(S(=O)(=O)Nc2nnc(CC(C)C)s2)cc1	CYP2C9 inh 63
Cc1ccc(-n2nnnc2-c2cnc3cc4c(cc3c2C)OCO4)cc1	none
CCn1c(N)c(C(=O)NCCOC)sc1=S	none
COc1ccc(Cc2nnc(NC(=O)c3c(-c4ccccc4)noc3C)s2)cc1	Cav32 inh -5.23, CYP2C9 inh 93.1, CYP2C19 inh 84.0
COc1cc(NC(=O)CCN2CCN(Cc3ccccc3)CC2)cc(OC)c1	none
COc1cc2[nH]c(=O)n(Cc3ccc(C(=O)NCC4CCCO4)cc3)c(=O)c2cc1OC (stereo not drawn)	none (no result: Cav32 inh)
CCOC(=O)N1CCC(N2CC34C=CC(O3)C(C(=O)Nc3ccc(C(C)C)cc3)C4C2=O)CC1 (stereo not drawn)	CYP2C9 inh 75.5
CCCCn1c(-c2cc(Cl)ccc2OC)n[nH]c1=S	CYP2C19 inh 72
O=C(CN(C(=O)Cn1nnc(-c2cccs2)n1)c1ccc2c(c1)OCCO2)NCc1ccccc1	CYP2C9 inh 95.7, CYP2C19 inh 59.5
COC(=O)c1ccc(CON2C(=O)c3ccccc3C2=O)cc1	none
CCn1c(=O)cc(SCC(=O)Nc2ccc(OC)c(OC)c2)c2ccccc21	CYP2C9 activ 2, CYP2C19 inh 60
CCN(CC)CCn1c(NCc2ccc(OC)cc2)nc2ccccc21	none
O=C(/C=C/c1cccc(C(F)(F)F)c1)Nc1cccc(C(F)(F)F)c1	CYP2C9 activ 2.9
COCCCNC(=O)c1ccc2nc3ccccc3c(=O)n2c1	none
CCCCCCCCOC(=O)CCn1[nH]c(=O)c2ccccc2c1=O	CYP2C9 inh 66, CYP2C19 inh 61
CCOC(=O)c1cn(-c2nc(-c3ccc(Cl)cc3)cs2)c2c(F)c(N3CC(C)OC(C)C3)c(F)cc2c1=O (stereo not drawn)	none
COc1ccc(-c2nnc(SCC(=O)N3CCc4ccccc4C3)o2)cc1	CYP2C19 inh 78
COc1c(C)cc(Br)cc1C(=O)Nc1cccc(-c2nc3ncccc3o2)c1	CYP2C9 inh 54, CYP2C19 inh 92
O=C(CS(=O)(=O)Cc1ccccc1)Nc1ccc(Cl)cn1	none (no result: CYP2C9 activ, CYP2C9 inh, CYP2C19 activ, CYP2C19 inh)
CCOC(=O)NC(NCCc1ccccc1)(C(F)(F)F)C(F)(F)F	CYP2C9 inh 53, CYP2C19 inh 63
COc1ccccc1NC(=O)N(CCCN1CCOCC1)Cc1cc2cc3c(cc2[nH]c1=O)OCO3	none
COc1ccc(-c2cc(CCCC(=O)NCCc3cc(OC)ccc3OC)no2)cc1	CYP2C9 inh 65.8, CYP2C19 inh 57.3 (no result: Cav32 inh)
COc1ccc(C(=O)N2CCOCC2)cc1Br	CYP2C9 activ 2.3
Cc1cc(C)n2nc(SCc3ncc(-c4ccccc4)o3)nc2n1	CYP2C19 inh 86
Cc1onc(-c2c(F)cccc2Cl)c1C(=O)NCc1ccco1	none
COc1cccc(-c2cc(C(=O)NCCc3ccccc3)no2)c1	none

From PubChem
